Measurements as given in article PMC6792352, “Limited Chemical Structural Diversity Found to Modulate Thyroid Hormone Receptor in the Tox21 Chemical Library” (Environmental Health Perspectives, 2019).
Counter-ions that a name gives are not always drawn.

test system: thyroid hormone receptor (endogenous TRα and TRβ); set-up: species or system GH3-TRE-Luc (rat pituitary); GH3-TRE-Luc luciferase reporter, antagonist mode against 1 nM T3, loss of signal, qHTS; details: read-out: Average AC50 (uM) GH3-TRE-Antag, antagonist mode, 1 nM T3, no GH3 cytotoxicity hit

Row | SMILES | AC50 [µM]
1 | C=CCc1ccccc1OCC(O)CNC(C)C (stereo not shown) [Alprenolol] | 27.2
2 | OC(CCCN1CCCCC1)(c1ccccc1)c1ccccc1 [Diphenidol] | 19
3 | CC1(C)[C@H](C(=O)O[C@H](C#N)c2cccc(Oc3ccccc3)c2)[C@@H]1C=C(Cl)Cl [alpha-Cypermethrin] | > 90
4 | CCC1(C2=NCCN2)Cc2ccccc2O1 (stereo not shown) [Efaroxan] | 45.2
5 | CCOC(=O)n1ccn(C)c1=S [Carbimazole] | > 20
6 | COc1ccc(CN(CCN(C)C)c2ccccn2)cc1 [Pyrilamine maleate] | 32.2
7 | CCCCC(CC)COC(=O)c1ccccc1C(=O)O (stereo not shown) [MEHP] | 70.2
8 | c1csc(SSc2cccs2)c1 [2-Thienyl disulfide] | 57.5
9 | CC/C=C\C/C=C\C/C=C\CCCCCCCC(=O)O [Linolenic acid] | > 50
10 | CC1(C)C2=CCCC(C)(C)[C@]23CC[C@H]1C3 [(-)-Isolongifolene] | 54.9
11 | CCC(C)(CC)c1cc(NC(=O)c2c(OC)cccc2OC)on1 [Isoxaben] | > 90
12 | CC/C=C\C/C=C\C/C=C\CCCCCCCC(=O)OCC [Ethyl linolenate] | 65.3
13 | CCN(Cc1cccc(S(=O)(=O)O)c1)c1ccc(C(=C2C=CC(=[N+](CC)Cc3cccc(S(=O)(=O)[O-])c3)C=C2)c2ccccc2)cc1 [FD&C Green No. 1] | 66.2
14 | CC/C=C\CC/C=C/C(OCC)OCC [(2E,6Z)-1,1-diethoxynona-2,6-diene] | 61.1
15 | CCCCCCOc1ccc(N)cc1 [4-Hexyloxyaniline] | 59.8
16 | NC1=NCC2c3ccccc3Cc3ccccc3N12 (stereo not shown) [Epinastine hydrochloride] | 27.1
17 | Cc1ccc(/C(=C\CN2CCCC2)c2ccccn2)cc1 [Triprolidine] | 21.5
18 | C/C=C\C/C=C/CCCCCCCCOC(C)=O [(9E,12Z)-9,12-Tetradecadien-1-ol acetate] | 68.2
19 | CCO[Si](C)(CCCOCC1CO1)OCC (stereo not shown) [Diethoxy(methyl)[3-(oxiran-2-ylmethoxy)propyl]silane] | 62.6

Row | SMILES | AC50 [µM]
20 | C/C=C1\C(=O)C[C@H]2[C@@H]3CCC4=CC(=O)CC[C@]4(C)[C@H]3CC[C@]12C [Guggulsterone Z] | 39.2
21 | c1cc2c(c(NC3=NCCN3)c1)CCCC2 [Tramazoline tosylate] | 37.5
22 | O=C(/C=C/c1ccc([N+](=O)[O-])cc1)c1ccccc1 [4-Nitrochalcone] | 49.3
23 | C[C@]12CCC(=O)C=C1[C@@H]1C[C@@H]1[C@H]1[C@@H]3[C@@H]4C[C@@H]4[C@@]4(CCC(=O)O4)[C@@]3(C)CC[C@@H]12 [Drospirenone] | 21.9
24 | CC[C@H]1OC(=O)[C@H](C)C(=O)[C@H](C)[C@@H](O[C@@H]2O[C@H](C)C[C@H](N(C)C)[C@H]2O)[C@](C)(OC)C[C@@H](C)C(=O)[C@H](C)[C@H]2N(CCCCn3cnc(-c4cccnc4)c3)C(=O)O[C@]12C [Telithromycin] | 22.2
25 | CCN(CC)c1ccc2c(C)cc(=O)oc2c1 [7-Diethylamino-4-methylcoumarin] | 85.7
26 | O=C(O)C1=NN(c2ccc(S(=O)(=O)O)cc2)C(=O)C1N=Nc1ccc(S(=O)(=O)O)cc1 (stereo not shown) [FD&C Yellow 5] | 6.01e-06
27 | COC(=O)[C@@H]1[C@H]2C[C@H]3c4[nH]c5ccccc5c4CCN3C[C@@H]2CC[C@@H]1O [Yohimbine] | 43.8
28 | CCn1c2ccccc2c2cc(N)ccc21 [3-Amino-9-ethylcarbazole hydrochloride] | 46.6
29 | CCOc1cc([N+](=O)[O-])c(OCC)cc1N1CCOCC1 [4-(2,5-Diethoxy-4-nitrophenyl)morpholine] | 28.4
30 | CC(C)CCOC(=O)/C=C/c1ccccc1 [3-Methylbutyl cinnamate] | 81.8
31 | CC[N+](CC)(CC)CCOc1ccc(/C=C/c2ccccc2)cc1 [Stilonium iodide] | 27
32 | CCOc1ccc2[nH]cc(C(=O)NCc3ccccc3)c(=O)c2n1 [CP-457920] | 45.2
33 | O=S(=O)(O)c1ccccc1/C=C/c1ccc(-c2ccc(/C=C/c3ccccc3S(=O)(=O)O)cc2)cc1 [Disodium 4,4'-bis(2-sulfostyryl)biphenyl] | 26.4
34 | CC(C)CCC[C@@H](C)[C@H]1CC(=O)C2=C3CC[C@H]4C[C@@H](O)CC[C@]4(C)[C@H]3CC[C@@]21C [Colestolone] | 7.21
35 | COC(=O)[C@H]1[C@H]2C[C@@H]3c4[nH]c5cc(OC)ccc5c4CCN3C[C@H]2C[C@@H](OC(=O)COc2ccc(OC)cc2)[C@@H]1OC [Mefeserpine] | 21.6
36 | CC(C)OC(=O)OCOP(=O)(CO[C@H](C)Cn1cnc2c(N)ncnc21)OCOC(=O)OC(C)C [Tenofovir disoproxil fumarate] | 24.9
37 | CCOC(=O)CS [Acetic acid,mercapto-,ethylester] | 73.6
